KCNQ2 pot: KCNQ2 (rat) channel potentiation | B-score at 10 µM | CHO-K1 KCNQ2, FluxOR thallium flux fluorescence; hits give high values | AID 2239 | 310,000 tested, 0.54% active | O88943;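 active = fluorescence ratio B-score at least 3 SD of library B-scores, with initial fluorescence B-score within 3 of them, cut at about 5.3 in these data; same plate scores as AID 2156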;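 note: B-score of peak minus minimum over baseline fluorescence ratio after K+ and Tl+ stimulus; positive B-score means potentiation of KCNQ2 with more thallium influx and brighter signal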
Target sequence (O88943 whole entry, looked up): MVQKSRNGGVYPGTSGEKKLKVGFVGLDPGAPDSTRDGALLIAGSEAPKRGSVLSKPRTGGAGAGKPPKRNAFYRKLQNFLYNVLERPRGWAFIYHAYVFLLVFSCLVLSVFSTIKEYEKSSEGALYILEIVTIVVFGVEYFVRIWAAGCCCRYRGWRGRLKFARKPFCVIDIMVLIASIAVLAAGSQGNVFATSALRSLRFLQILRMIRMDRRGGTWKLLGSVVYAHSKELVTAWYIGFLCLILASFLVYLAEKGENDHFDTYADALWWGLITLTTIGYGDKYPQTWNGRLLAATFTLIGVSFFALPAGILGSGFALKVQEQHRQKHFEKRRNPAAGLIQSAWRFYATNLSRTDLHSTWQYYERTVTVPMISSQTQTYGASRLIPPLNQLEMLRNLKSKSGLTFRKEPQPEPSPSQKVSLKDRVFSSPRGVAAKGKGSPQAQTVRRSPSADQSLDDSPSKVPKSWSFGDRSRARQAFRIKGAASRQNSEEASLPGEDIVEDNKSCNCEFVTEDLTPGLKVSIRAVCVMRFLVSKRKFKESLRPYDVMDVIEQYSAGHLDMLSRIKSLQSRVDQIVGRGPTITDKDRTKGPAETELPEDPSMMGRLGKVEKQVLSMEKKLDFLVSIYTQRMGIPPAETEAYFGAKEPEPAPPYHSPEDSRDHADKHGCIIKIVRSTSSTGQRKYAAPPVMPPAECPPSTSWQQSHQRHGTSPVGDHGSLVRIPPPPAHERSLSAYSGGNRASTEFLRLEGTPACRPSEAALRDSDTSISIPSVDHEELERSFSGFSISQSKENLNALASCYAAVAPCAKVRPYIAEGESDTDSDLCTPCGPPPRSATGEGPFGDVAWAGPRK
KCNQ2 block: KCNQ2 (rat) channel inhibition. AID 2156. O88943. B-score at 10 µM. CHO-K1 KCNQ2, FluxOR thallium flux, 20 min; hits give low values. 310,000 tested, 1.1% active;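 active = fluorescence ratio B-score at most minus 3 library SDs, with starting brightness B-score within 2 library SDs, cut at about -5.5 in these data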
KCNQ2 block conf: confirmation of rat KCNQ2 potassium channel inhibitors; 1,000 tested, 57% active; activity change, negative = inhibition, % at 10 µM; shares compounds with KCNQ2 block; KCNQ2-expressing cells, thallium flux, inhibition; hits give low values;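 note: 0% = vehicle wells and values are ratio percent relative to vehicle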
KCNQ1 spec: KCNQ2 inhibitor that also affects human KCNQ1 channel. shares compounds with KCNQ2 block. KCNQ1-expressing cells, FluxOR thallium flux fluorescence; hits give low values. activity change, negative = inhibition, % at 10 µM. 1,000 tested, 15% active. AID 493026;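 active = activity change at least 3 SD of negative controls below their mean in both duplicate wells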;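 note: CHO cells stably transfected with KCNQ1 and depolarized by potassium stimulus; peak minus minimum fluorescence over baseline after thallium addition; 0% = vehicle negative control and -100% = blank without thallium stimulus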
CHO parental ctr: KCNQ2 inhibitor counter-screen hit in parental CHO cells; activity change, % at 10 µM; 1,000 tested, 14% active; AID 493029; thallium flux counter-screen; hits give low values; shares compounds with KCNQ2 block;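 note: 0% = vehicle negative controls with stimulus buffer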
KCNQ2 inh confirm: confirmation of rat KCNQ2 potassium channel inhibitors | 550 tested, 49% active | AID 588531 | KCNQ2-expressing cells, automated patch clamp current | shares compounds with KCNQ2 block | calls only at 10 µM
Kir21 confirm: confirmation of mouse Kir2.1 potassium channel inhibitors; shares compounds with KCNQ2 pot; Kir2.1-expressing cells, FluxOR thallium flux fluorescence; hits give low values; Tl flux remaining, % of negative control (hits give low values), % at 10 µM; 2,300 tested, 41% active; AID 2032;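 active = Primary-screen hit whose thallium flux fell at least 3 control SD below untreated wells in both duplicates, with normal baseline fluorescence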;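 note: 0% = blank wells without stimulus and 100% = stimulated no-compound controls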
HEK293 Tl flux: parental HEK293 activity in Kir2.1 inhibitor counter-screen; shares compounds with KCNQ2 pot; parental HEK293 cells, FluxOR thallium flux fluorescence; 0% = unstimulated blank wells; 2,300 tested, 19% active; AID 2105; FluxOR signal as % of negative control (100 = no effect), % at 10 µM;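 active = dye signal at least 3 control SD above or below untreated wells in both duplicates, raw fluorescence within 3, either direction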;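 note: percent is based on the flux ratio of peak minus minimum fluorescence over baseline F0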
* hit, by the source's call; i = inactive; · = no result given; + = active, no number. This is a sample that favours compounds with a hit; in the whole collection about 1.6% have one here. Unless noted, the rule behind the calls is not given here.

SMILES	KCNQ2 pot	KCNQ2 block	KCNQ2 block conf	KCNQ1 spec	CHO parental ctr	Kir21 confirm	HEK293 Tl flux	others
Oc1ccccc1N1CCN(CC(O)COCc2ccccc2Cl)CC1 (stereo not drawn)	0.98	i	·	·	·	·	·
N=c1c2c(-c3ccccc3)c(-c3ccccc3)n(Cc3ccco3)c2ncn1CCO	-7	-7*	i	i	i	37%*	i
Cc1cc(C)nc(OC(C(=O)O)C(OCc2ccccc2)(c2ccccc2)c2ccccc2)n1 (stereo not drawn)	0.82	i	·	·	·	·	·
Cc1ccc(-n2c(-c3ccccc3)c[n+]3c2CCc2ccccc2-3)c(C)c1	·	i	·	·	·	·	·
COc1ccccc1CNC(=O)CN1C(=O)C(C)N(c2ccc(C)cc2)C1=O (stereo not drawn)	-7.5	-7.5*	i	i	i	·	·
CC(C)CN(CC(C)C)C(=O)Cc1coc2ccc3ccccc3c12	-8.4	-8.4*	-31%*	-28%*	-20%*	i	i	KCNQ2 inh confirm=+
Cc1ccc(OCC(=O)Nc2ccccc2N2CCOCC2)c(C)c1	-7.4	-7.4*	i	i	i	61%*	i
O=C(c1cc(-c2cccs2)nn1-c1ccccc1)N1CCN(S(=O)(=O)c2ccccc2)CC1	·	i	·	·	·	·	·
CCn1c(=O)c(C(=O)NCc2cccnc2)c(O)c2ccccc21	1.1	i	·	·	·	·	·
CCC(=O)N(Cc1cc2ccc(C)cc2[nH]c1=O)c1ccccc1OC	0.9	i	·	·	·	·	·
CN1\C(=C/C=C/C=C/C=[N+](C)C)C(C)(C)c2ccccc21	-9.7	-9.7*	-48%*	-36%*	-36%*	12%*	i	KCNQ2 inh confirm=+
COc1ccc(CN(C)CC(O)COc2ccc(C(=O)c3ccccc3)cc2)c(OC)c1OC (stereo not drawn)	·	i	·	·	·	·	·
O=C(Cn1ncc2c(=O)oc3ccccc3c21)N1CCc2ccccc2C1	1.5	i	·	·	·	·	·
COc1cccc(NC(=O)c2nc(S(C)(=O)=O)ncc2Cl)c1	·	i	·	·	·	63%*	64%*
O=C(Nc1cccc(F)c1)C1CCCN(c2cnccn2)C1 (stereo not drawn)	1.2	i	·	·	·	·	·
CCCn1c(/N=C/c2ccccc2O)nc2ccccc21	1.9	i	·	·	·	·	·
O=C(Nc1cc(Cl)ccc1N1CCCCC1)c1cccs1	·	i	·	·	·	·	·
COc1cc(OC)nc(Oc2cccc(Cl)c2C)n1	0.24	i	·	·	·	·	·
COc1ccc(CCN=C(N)NS(=O)(=O)c2cc(F)ccc2F)cc1	·	i	·	·	·	·	·
COc1ccc(OCc2n(CC(=O)OC3CC(C)CCC3C(C)C)c3ccccc3[n+]2C)cc1 (stereo not drawn)	-7.4	-7.4*	-21%*	i	i	16%*	i	KCNQ2 inh confirm=+
O=C(COC(=O)C1CCC(=O)N1)Nc1ccccc1Br (stereo not drawn)	0.74	i	·	·	·	·	·
CCCn1c(=O)c2c(C(=O)OCC)cc(-c3ccco3)nc2n(CCC)c1=O	·	i	·	·	·	·	·
CNS(=O)(=O)c1cc(NC(=O)c2cnc(SC)n2-c2ccccc2)ccc1C	0.13	i	·	·	·	·	·
COc1ccc(Cc2nnc(NC(=O)CS(=O)(=O)c3ccccc3)s2)cc1OC	·	i	·	·	·	·	·
Cc1ccc(C(C)C)c(OCC(=O)NCC(c2cccs2)N2CCOCC2)c1 (stereo not drawn)	-8.4	-8.4*	-38%*	i	i	78%*	i	KCNQ2 inh confirm=i
SMILES	KCNQ2 pot	KCNQ2 block	KCNQ2 block conf	KCNQ1 spec	CHO parental ctr	Kir21 confirm	HEK293 Tl flux	others
COc1cccc(Nc2nc(NCC3CCCO3)c3ccccc3n2)c1 (stereo not drawn)	-10	-10*	i	i	i	18%*	i
C=C(C)C(=O)Nc1cccnc1Oc1ccc(F)cc1F	1.3	i	·	·	·	·	·
Cc1csc(NC(=O)CSC2=NS(=O)(=O)c3cc(F)ccc3N2)n1	0.32	i	·	·	·	·	·
O=C(/C=C/c1c(F)cccc1Cl)N1CCOCC1	·	i	·	·	·	·	·
CCCNC(=O)c1onc(CSc2ccc(F)cc2)c1C(=O)NCC1CC1	·	i	·	·	·	·	·
CCCCCC1(C)NC(=S)N(c2ccccc2)N1 (stereo not drawn)	·	i	·	·	·	·	·
NC(N)=N/N=C/c1ccc(OCc2ccc(Cl)cc2)cc1	-9.6	-9.6*	-37%*	i	i	i	76%*	KCNQ2 inh confirm=+
CCCn1c(NCc2c[nH]c3ccccc23)nc2ccccc21	-7.9	-7.9*	-28%*	i	i	42%*	i	KCNQ2 inh confirm=+
COc1ccc(NC(=O)c2ccc(NC(=O)COC(=O)c3cnc(C)cn3)cc2)cc1	1.7	i	·	·	·	·	·
COc1cc(CNCCc2ccccc2)cc(Cl)c1OCc1ccccc1	-7.2	-7.2*	i	i	i	31%*	i
O=S(=O)(c1ccc(Cl)cc1)N1CCN(S(=O)(=O)N2CCCCCC2)CC1	·	i	·	·	·	·	·
O=C(N/N=C/c1ccccc1OCC(=O)N1CCCC1)C(=O)Nc1ccccc1F	1.2	i	·	·	·	·	·
O=C(/C=C/c1c(F)cccc1Cl)c1ccc(O)cc1	·	i	·	·	·	·	·
c1ccc(CSc2nnnn2-c2cccc3ccccc23)nc1	·	i	·	·	·	66%*	i
Cc1ccc2nc(SCC(=O)N(CC(C)C)c3c(N)n(Cc4ccccc4)c(=O)[nH]c3=O)[nH]c2c1	·	i	·	·	·	·	·
c1ccc(Cc2nc3ccccc3n2Cc2ccccc2)cc1	-8.1	-8.1*	-46%*	-44%*	-36%*	64%*	77%*	KCNQ2 inh confirm=i
OCCNc1nc(Nc2ccc(Br)cc2)nc2ccccc12	-12	-12*	-26%*	i	i	30%*	i	KCNQ2 inh confirm=i
CC(C)Cn1cnc2c(c(-c3ccccc3)c(-c3ccccc3)n2Cc2ccco2)c1=N	-10	-10*	i	i	i	i	134%*
Cc1c(Cl)cccc1NC(=S)N(CCN(C)C)C(C)c1ccco1 (stereo not drawn)	2.6	i	·	·	·	·	·
COc1ccc(S(=O)(=O)N2CCN(CC3CC=CCC3)CC2)cc1 (stereo not drawn)	·	i	·	·	·	·	·
COc1ccc(S(=O)(=O)Nc2cc3c4c(oc3c3ccccc23)CCCC4=O)cc1	·	i	·	·	·	·	·
COc1ccc(CNCCC(c2ccc(F)cc2)c2ccc(OC)cc2)cc1 (stereo not drawn)	·	i	·	·	·	·	·
